This note sets out measurements from PubChem BioAssay (NCI).

Values joined by “and” are separate entries in the source; they are usually repeats but may differ in a detail not shown here. Equal values may be shown once. The panel holds about 83,000 compounds, 20% with a hit somewhere; the sample as a whole holds those more often.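 Single-concentration screen, 48 h exposure, 96-well plates. Endpoint: percent growth. Below 10 = active.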 Active and inactive are the calls of the source.

This experiment relates to MDA-MB-468 breast. Kind of experiment: NCI-60 one-dose screen, 48 h (100 = growth as untreated, 0 = no growth, -100 = all killed). The note with it: 10 µM unless noted.
Take `CCOC(=O)C1=CCC(n2cc(F)c(=O)[nH]c2=O)O1` (stereo not given): the growth is 134% (inactive). With `Cc1ccc(-n2nc(C(C)(C)C)cc2NC(=O)NCc2cc(F)ccc2Oc2ccc3c(cnn3CCO)c2)cc1`, the growth was 23.5% (inactive). Regarding `CC1Cc2ccc(OCCN(C)C)cc2C1=O` (stereo not given), the growth is 96.2% (inactive). The same measure for `c1ccc(CSc2ncccc2-c2nnc(SCCN3CCOCC3)o2)cc1`: 98.3% (inactive); for `COc1cc2c(cc1OC)C(=O)C(CC1CCN(C(=O)Nc3ccc(C)cc3)CC1)C2` (stereo not given): 93.1% (inactive); for `Cn1c(=O)c2[nH]c(CCCCCCCCc3nc4ccccc4[nH]3)nc2n(C)c1=O`: 10.7% (inactive) and 21.7% (inactive). Then `Nc1ncnc2nc(Br)[nH]c12`, with 102% (inactive); and `CC1=C(C)C(=O)C(Nc2ccc(C)c(C)c2)=C(Br)C1=O`, with 1.26% (active); and `O=c1[nH]c(=S)[nH]n1C(=S)n1[nH]c(=S)[nH]c1=O`, with 92.5% (inactive). The same measure for `NS(=O)(=O)c1ccc(CCN2C(=O)c3cc(Cl)c(Cl)cc3C2=O)cc1`: 119% (inactive); for `O=C(/C=C1\C=CN(CCCCF)c2ccccc21)n1ccc2ccccc21`: 91.2% (inactive); for `CCOC(=O)/C=C\C(=O)NC(N)=O`: 88.6% (inactive). As to `Cc1ccc[n+](CC(=O)c2cccc3ccccc23)c1`, the growth is 80.2% (inactive). Consider `Cc1nc2ccccc2c(N)c1-c1cc(C)c2c(C)nc3ccccc3c2n1`, for which the growth was -94.8% (active). The same measure for `CCC(C)[C@H]1O[C@]2(CC[C@@H]1C)C[C@@H]1C[C@@H](C/C=C(\C)[C@@H](OC3C[C@H](OC)C(O[C@H]4C[C@H](OC)[C@@H](O)[C@H](C)O4)[C@H](C)O3)[C@@H](C)/C=C/C=C3\CO[C@@H]4[C@H](O)C(C)=C[C@@H](C(=O)O1)[C@]34O)O2` (stereo not given in full): 10.5% (inactive).

Regarding `Cc1nn(-c2ccccc2)c2nc(C)n(-c3ccc(Br)cc3)c(=O)c12`, the growth was -5.99% (active). For `COc1cccc(CCN2C(=O)CCC3=C2CCC3=O)c1`, the growth is 103% (inactive). In the case of `CN1C(=O)N(c2ccccc2)C2N=C(N/N=C/c3ccccc3)SC21` (stereo not given), the growth was -11.5% (active). Then `Cn1nc(C(F)(F)F)cc1-c1cc(Cl)c(OCc2ccc(Cl)cc2)c(-c2ccc(Cl)c(C(F)(F)F)c2)c1O`, with -16.1% (active); and `O=C1Nc2c(ccc(Cl)c2Cl)/C1=C/c1ccc(O)cc1`, with 62% (inactive). Then `Cc1ccc(-c2nc(SCc3nc4cc(Cl)c(Cl)cc4[nH]3)[nH]c(=O)c2C#N)cc1`, with 116% (inactive).

For `NC(=O)c1nc2c([nH]c1=O)CCCC2`, the growth was 95% (inactive). Consider `NS(=O)(=O)c1ccc(C2C3=C(CCCC3=O)OC3=C2C(=O)c2ccccc2C3=O)cc1` (stereo not given), for which the growth is -47.4% (active). Then `C1CCC(C(CC2CCCCN2)C2CCCCC2)CC1` (stereo not given), with -90.1% (active). The same measure for `CC/C=C\C[C@H](O)C/C=C1/C(=O)C=C[C@@H]1C/C=C\CCCC(N)=O`: -33.1% (active); for `Cc1cnc(/C=N\NC(N)=S)c2cccc(N)c12`: -27.7% (active). The same measure for `CN(C)c1ncnc2c1nnn2C1OC(CO)C(O)C1O` (stereo not given): -26.5% (active); for `CCCCCCCCCCCCCCCCCC1=NC(C)(CO)CO1` (stereo not given): 82% (inactive); for `COc1cccc(C(=O)NNC(=O)c2cccc3ccccc23)c1`: 111% (inactive). For `CCOC(=O)C1CCN(c2ccc(N3C[C@@H](CNCc4ccc(C(=N)N)cc4)OC3=O)cc2)CC1`, the growth is 100% (inactive). Regarding `O=C(O)C1CCC(=O)N1C(=O)OCc1ccccc1` (stereo not given), the growth is 106% (inactive). Then `CCCCN(CCCC)CCC(O)c1cc2ccc(C(F)(F)F)cc2c2cc(C(F)(F)F)ccc12` (stereo not given), with 39.6% (inactive). Take `CC[C@@H]1NC(=O)[C@@H]2CCCCN2C(=O)[C@@H]2CCCN2C(=O)[C@@H](NC(=O)[C@H](Cc2cc(F)cc(F)c2)NC(=O)Nc2ccc(C3CC3)cc2F)[C@H](C)OC(=O)[C@@H]2C[C@@H](C)CN2C1=O`: the growth was -33.6% (active). Then `CCNC(=O)Oc1ccc(/C(=C(/C)Cc2ccc(OC)cc2)c2ccc(OCCN3CCCCC3)cc2)cc1`, with 42.4% (inactive); and `N#C/C(=C\NC(=S)N=Nc1c(O)[nH]c2ccccc12)c1nc2ccccc2s1`, with 79.8% (inactive); and `O=C(Nc1ncc(Cc2ccccc2Cl)s1)c1ccc2c(c1)OCCO2`, with 18.5% (inactive). As to `Cn1cc(-c2nn3cc(-c4ccncc4)nc3s2)c2cc(F)ccc21`, the growth was 54.6% (inactive). Turning to `CN(c1ccccc1)c1ncnc2c1ncn2C`, the growth was 113% (inactive). The same measure for `Cc1ccc(N(CC(=O)Nc2ccc(S(=O)(=O)N3CCC(N4CCCC4)CC3)cc2)S(=O)(=O)c2ccc(Cl)cc2)cc1`: -19.6% (active); for `Cc1cc(NCc2cc(Nc3ccnc4cc(Cl)ccc34)ccc2F)nc(Cl)n1`: -3.4% (active).
